The values below come from ChEMBL document CHEMBL3988442, “University of Dundee, Small-Polar-MMV Screening Library” (2021).

The structures appear in SMILES notation. For some of these results: Measured potencies and affinities stand elsewhere.

What all share (set-up): scale not given: direction of the effect not stated beside the values
The target in assay [1] is Protein translocase subunit SecA (Escherichia coli (strain K12)) (UniProt P10408). The assay can be described thus: Assay to Identify E. coli SecA ATPase Inhibitors. Type of assay: functional. The conditions noted are these: 30 µM.
Assay [2] has as its target T1, Ubiquitin-activating enzyme e1, putative (Leishmania donovani (strain BPK282A1)) (UniProt E9BSI1).
T1 sequence (whole entry): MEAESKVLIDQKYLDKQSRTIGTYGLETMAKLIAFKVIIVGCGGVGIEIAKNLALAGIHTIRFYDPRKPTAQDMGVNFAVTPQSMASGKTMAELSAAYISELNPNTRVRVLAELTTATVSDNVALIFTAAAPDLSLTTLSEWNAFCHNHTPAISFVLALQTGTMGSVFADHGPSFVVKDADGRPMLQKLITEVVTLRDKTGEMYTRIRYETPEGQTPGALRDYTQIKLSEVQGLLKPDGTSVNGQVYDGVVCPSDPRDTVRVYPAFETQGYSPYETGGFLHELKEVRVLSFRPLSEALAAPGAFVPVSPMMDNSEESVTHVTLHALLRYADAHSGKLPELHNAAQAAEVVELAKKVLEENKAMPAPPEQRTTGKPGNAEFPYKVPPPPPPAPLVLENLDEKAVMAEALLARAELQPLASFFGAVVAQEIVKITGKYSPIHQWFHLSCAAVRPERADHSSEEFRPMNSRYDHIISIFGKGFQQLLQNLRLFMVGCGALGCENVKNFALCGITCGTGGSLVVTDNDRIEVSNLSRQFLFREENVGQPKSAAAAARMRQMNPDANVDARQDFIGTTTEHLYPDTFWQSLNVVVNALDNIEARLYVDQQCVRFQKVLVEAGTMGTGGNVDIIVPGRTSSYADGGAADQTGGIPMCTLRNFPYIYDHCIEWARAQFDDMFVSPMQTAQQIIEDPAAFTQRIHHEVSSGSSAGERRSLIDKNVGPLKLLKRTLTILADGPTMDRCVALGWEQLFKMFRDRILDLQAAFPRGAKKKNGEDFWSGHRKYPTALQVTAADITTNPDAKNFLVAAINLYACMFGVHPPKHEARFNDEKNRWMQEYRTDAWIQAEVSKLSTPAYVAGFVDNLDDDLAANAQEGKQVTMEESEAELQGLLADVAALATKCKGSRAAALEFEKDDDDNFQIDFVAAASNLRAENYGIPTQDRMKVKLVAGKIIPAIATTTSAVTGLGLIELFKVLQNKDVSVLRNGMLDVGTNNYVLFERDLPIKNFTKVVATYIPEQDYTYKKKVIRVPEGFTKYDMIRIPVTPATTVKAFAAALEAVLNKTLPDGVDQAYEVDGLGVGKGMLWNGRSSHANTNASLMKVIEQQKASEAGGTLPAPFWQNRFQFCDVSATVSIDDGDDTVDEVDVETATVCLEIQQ
The assay can be described thus: Leishmania donovani Ubiquitin Activating Enzyme (LdE1). Type of assay: functional. The conditions noted are these: 30 µM.

In assay [3] the target is AMP-activated protein kinase, AMPK (Homo sapiens) (UniProt P54646+O43741+P54619+Q9UGJ0+Q9Y478+Q13131+Q9UGI9). The assay is described as follows: AMP-dependent Kinase enzyme assay. An in vitro enzyme assay that detects ADP turnover that is directly proportional to AMPK activity. This uses naive AMPK that is activated during the assay with MK-8722. Format: functional. The conditions noted are these: 30 µM.

Assay [4] deals with Sialic acid-binding Ig-like lectin 9 (Homo sapiens) (UniProt Q9Y336). The assay can be described thus: Hs-Siglec9 ALPHAscreen SOP 20170721. The note with it: 10 µM. A general note: Alpha assays give light when donor and acceptor beads are brought close together.
A further assay relates to Trypanosoma cruzi. The assay can be described thus: Trypanosoma cruzi phosphomannomutase and mannose-1-phosphate guanylyltransferase assay. Format: functional. The note with it: 10 µM.
Assay [5] addresses T2, Arginase-2, mitochondrial (Homo sapiens) (UniProt P78540).
T2 sequence (whole entry): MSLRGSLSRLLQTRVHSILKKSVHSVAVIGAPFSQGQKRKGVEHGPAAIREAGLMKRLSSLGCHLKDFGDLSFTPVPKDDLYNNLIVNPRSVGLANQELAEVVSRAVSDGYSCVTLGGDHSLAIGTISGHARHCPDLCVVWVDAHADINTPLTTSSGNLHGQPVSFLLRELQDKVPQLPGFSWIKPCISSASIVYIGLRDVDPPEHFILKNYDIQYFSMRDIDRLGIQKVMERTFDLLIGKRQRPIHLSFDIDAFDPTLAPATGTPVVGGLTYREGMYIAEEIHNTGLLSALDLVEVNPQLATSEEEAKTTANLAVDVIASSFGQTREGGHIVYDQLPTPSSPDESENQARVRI
The assay is described as follows: in vitro enzyme assay to detect the production of urea directly proportional to the activity of Arginase II. Further: in the data most compounds retested in dose-response had high values. Format: functional. The note with it: 33.3 µM.

The target in assay [6] is T3, Proteasome subunit beta (Trypanosoma cruzi) (UniProt O96673).
T3 sequence (whole entry): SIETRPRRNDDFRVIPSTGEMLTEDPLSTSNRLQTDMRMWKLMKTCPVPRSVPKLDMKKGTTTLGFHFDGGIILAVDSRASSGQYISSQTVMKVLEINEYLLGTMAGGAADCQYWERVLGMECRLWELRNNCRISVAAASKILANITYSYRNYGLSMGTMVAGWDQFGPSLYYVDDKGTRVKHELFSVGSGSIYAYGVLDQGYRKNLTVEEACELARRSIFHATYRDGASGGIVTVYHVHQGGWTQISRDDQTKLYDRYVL
The assay is described as follows: Trypanosoma cruzi proteasome chymotrypsin-like activity (TcProtChymo) assay. Further: in the data most compounds retested in dose-response had high values. Type of assay: functional. The conditions noted are these: 9.37 µM.

The next assay is filed under the species Homo sapiens. The assay is described as follows: To identify inhibition of the IFN signalling (Jak-Stat) pathway via expression of an eGFP reporter gene under the control of an IFN-stimulated response element (ISRE) containing MxA promoter. Type of assay: functional. The note with it: 30 µM.
Assay [7] addresses T4, Tyrosyl-tRNA synthetase, putative (Trypanosoma cruzi (strain CL Brener)) (UniProt Q4DSP6).
T4 sequence (whole entry): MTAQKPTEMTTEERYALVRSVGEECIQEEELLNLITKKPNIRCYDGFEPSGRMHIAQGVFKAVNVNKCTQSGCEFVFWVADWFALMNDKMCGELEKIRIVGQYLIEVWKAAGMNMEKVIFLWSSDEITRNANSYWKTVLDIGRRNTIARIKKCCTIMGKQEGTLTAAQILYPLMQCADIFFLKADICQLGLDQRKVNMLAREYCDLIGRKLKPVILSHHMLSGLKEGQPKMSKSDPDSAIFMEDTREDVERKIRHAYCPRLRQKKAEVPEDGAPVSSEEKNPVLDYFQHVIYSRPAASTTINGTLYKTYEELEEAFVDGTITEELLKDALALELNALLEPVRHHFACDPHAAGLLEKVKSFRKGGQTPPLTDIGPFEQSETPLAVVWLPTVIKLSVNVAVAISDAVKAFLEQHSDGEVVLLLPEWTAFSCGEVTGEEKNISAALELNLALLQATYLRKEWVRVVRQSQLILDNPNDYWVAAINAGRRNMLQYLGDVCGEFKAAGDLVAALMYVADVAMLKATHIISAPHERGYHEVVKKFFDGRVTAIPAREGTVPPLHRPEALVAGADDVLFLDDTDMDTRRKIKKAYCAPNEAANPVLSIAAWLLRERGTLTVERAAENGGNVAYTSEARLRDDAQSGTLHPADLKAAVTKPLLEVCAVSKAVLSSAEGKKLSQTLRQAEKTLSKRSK
The assay is described as follows: Trypanosoma cruzi tyrosyl tRNA synthetase (TcYRS) _High Tyrosine SOP. Further: in the data most compounds retested in dose-response had high values. Format: functional. The note with it: 30 µM.

Assay [8] deals with T4, Tyrosyl-tRNA synthetase, putative (Trypanosoma cruzi (strain CL Brener)). The assay is described as follows: Trypanosoma cruzi tyrosyl tRNA synthetase (TcYRS) SOP. Type of assay: functional. The conditions noted are these: 30 µM.
Assay [9] addresses Chromo domain-containing protein 1 (Saccharomyces cerevisiae (strain ATCC 204508 / S288c) (Baker's yeast)) (UniProt P32657). The assay is described as follows: ScCHD-1 Enzyme Inhibition Assay. Further: in the data most compounds retested in dose-response had high values. Type of assay: functional. The conditions noted are these: 30 µM.

Sequence of Protein translocase subunit SecA (Escherichia coli (strain K12)) (P10408 whole entry): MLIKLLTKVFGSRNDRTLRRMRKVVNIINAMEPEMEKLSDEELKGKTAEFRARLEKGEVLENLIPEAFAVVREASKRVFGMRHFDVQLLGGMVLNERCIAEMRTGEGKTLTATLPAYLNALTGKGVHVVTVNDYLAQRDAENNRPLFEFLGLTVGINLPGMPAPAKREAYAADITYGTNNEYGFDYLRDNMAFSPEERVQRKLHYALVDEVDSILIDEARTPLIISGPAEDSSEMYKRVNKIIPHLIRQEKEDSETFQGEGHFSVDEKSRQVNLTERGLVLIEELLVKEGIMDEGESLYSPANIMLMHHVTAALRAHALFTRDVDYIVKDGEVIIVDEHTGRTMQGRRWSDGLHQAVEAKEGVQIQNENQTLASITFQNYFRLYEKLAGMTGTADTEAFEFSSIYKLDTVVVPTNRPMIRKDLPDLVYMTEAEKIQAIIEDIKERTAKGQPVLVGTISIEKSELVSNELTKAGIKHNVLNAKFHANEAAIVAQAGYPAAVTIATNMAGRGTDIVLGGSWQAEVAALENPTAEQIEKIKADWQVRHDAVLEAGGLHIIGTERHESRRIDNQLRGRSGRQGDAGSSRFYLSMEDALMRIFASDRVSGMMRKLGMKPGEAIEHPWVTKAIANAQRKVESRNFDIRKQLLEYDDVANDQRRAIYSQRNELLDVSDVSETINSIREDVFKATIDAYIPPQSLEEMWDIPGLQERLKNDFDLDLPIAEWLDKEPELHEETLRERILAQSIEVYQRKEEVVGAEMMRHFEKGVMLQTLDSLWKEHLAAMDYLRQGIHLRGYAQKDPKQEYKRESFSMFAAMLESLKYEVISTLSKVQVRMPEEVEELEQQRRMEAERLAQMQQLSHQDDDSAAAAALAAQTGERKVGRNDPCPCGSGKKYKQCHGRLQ
Sequence of Chromo domain-containing protein 1 (Saccharomyces cerevisiae (strain ATCC 204508 / S288c) (Baker's yeast)) (P32657 whole entry, the tested form may be a part): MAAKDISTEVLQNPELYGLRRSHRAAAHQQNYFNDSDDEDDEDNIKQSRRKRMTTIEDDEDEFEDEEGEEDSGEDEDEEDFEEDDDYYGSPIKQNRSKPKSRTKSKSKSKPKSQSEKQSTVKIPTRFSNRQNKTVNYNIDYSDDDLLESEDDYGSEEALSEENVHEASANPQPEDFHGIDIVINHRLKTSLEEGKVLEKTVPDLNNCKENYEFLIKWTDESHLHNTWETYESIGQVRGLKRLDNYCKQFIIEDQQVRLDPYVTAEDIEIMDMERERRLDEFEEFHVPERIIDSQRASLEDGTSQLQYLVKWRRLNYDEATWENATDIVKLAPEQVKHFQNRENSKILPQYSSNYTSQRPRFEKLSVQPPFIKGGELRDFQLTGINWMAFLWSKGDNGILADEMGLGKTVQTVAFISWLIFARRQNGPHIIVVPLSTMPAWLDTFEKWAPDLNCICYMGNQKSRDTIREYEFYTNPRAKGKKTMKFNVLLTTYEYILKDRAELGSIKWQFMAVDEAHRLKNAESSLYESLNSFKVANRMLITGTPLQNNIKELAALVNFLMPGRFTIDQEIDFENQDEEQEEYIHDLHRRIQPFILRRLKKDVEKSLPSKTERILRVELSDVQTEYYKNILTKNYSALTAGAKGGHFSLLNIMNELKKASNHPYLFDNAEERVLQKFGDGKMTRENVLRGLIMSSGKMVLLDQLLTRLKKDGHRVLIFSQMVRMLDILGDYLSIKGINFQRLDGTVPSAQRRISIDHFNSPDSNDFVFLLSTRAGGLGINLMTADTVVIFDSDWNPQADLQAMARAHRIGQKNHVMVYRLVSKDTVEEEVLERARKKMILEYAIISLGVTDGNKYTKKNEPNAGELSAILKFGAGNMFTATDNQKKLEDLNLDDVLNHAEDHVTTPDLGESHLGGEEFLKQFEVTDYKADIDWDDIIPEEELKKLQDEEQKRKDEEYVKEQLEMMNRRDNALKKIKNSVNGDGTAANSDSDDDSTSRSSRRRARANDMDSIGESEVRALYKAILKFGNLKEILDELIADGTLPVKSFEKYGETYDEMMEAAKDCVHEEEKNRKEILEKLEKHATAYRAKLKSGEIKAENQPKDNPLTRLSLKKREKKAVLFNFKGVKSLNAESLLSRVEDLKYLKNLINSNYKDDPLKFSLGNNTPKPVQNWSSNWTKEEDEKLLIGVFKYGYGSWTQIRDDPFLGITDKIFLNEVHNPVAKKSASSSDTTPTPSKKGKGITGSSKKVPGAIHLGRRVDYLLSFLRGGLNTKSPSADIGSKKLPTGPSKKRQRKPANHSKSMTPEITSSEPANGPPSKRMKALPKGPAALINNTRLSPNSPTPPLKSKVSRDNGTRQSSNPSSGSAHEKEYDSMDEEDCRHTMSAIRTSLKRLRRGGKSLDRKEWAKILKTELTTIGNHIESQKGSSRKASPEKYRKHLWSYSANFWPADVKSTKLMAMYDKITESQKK
Sequence of Sialic acid-binding Ig-like lectin 9 (Homo sapiens) (Q9Y336 whole entry): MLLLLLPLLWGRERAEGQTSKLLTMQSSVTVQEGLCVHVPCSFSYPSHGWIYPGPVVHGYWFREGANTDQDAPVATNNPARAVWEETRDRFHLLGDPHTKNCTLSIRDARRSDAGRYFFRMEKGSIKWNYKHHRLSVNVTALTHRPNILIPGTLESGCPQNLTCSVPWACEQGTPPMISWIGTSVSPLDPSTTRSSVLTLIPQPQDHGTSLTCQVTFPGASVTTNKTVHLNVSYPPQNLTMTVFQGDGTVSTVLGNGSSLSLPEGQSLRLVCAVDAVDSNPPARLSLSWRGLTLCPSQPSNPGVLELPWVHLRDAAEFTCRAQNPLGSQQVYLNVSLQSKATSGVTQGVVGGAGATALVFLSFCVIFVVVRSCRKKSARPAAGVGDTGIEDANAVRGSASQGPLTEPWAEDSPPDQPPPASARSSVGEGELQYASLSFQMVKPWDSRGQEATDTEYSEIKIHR

Take `CN(Cc1cnn(C)c1)C(=O)NCc1nnc2n1CCC2`: the Percent Effect was -4.33% in [1]; 10.1% in assay [2]; 2.17% in assay [3]; 6.31% in assay [4]; 4.06% in the assay with Trypanosoma cruzi; 1.52% in assay [5]. In addition, the Percent Effect is -0.901% in assay [6]; 3.9% in the assay listed under Homo sapiens; 5.42% in assay [7]; 8.86% in assay [8]; -6.73% in [9].
Take `Cn1nccc1CNC(=O)Nc1cc(C(F)(F)F)c[nH]c1=O`: the Percent Effect in [1] is -2.37%; in assay [2] it was 7.89%; in assay [3], -1.77%; in assay [4], 11.9%; in the assay on Trypanosoma cruzi it was 2.44%; in assay [5], 8.43%. Also, the Percent Effect in assay [6] was 4.51%; in the assay listed under Homo sapiens, 0.842%; in assay [7] it was 6.37%; in assay [8] it was 12.2%; in assay [9], -9.48%.
Consider `O=C(c1cnccn1)N1CCN(Cc2ccncc2)c2ncccc2C1`, for which the Percent Effect was -1.27% in assay [1]; 0% in [2]; 2.52% in assay [3]; 4.53% in assay [4]; -1.54% in the assay with Trypanosoma cruzi; -20.2% in [5]. The Percent Effect is 2.73% in assay [6]; -10.5% in the assay filed under Homo sapiens; 2.08% in [7]; 2.5% in assay [8]; -3.2% in [9].
`Cc1nccn1-c1cc(CNC(=O)CCNC(=O)C2CCCC2)ccn1`: the Percent Effect in assay [1] was -5.76%; in [2], 21.1%; in assay [3] it was -10%; in assay [4] it was 9.11%; with Trypanosoma cruzi, 6.63%; in assay [5], -4.68%. Besides, the Percent Effect in [6] is 5.84%; in the assay listed under Homo sapiens it was 5.17%; in assay [7] it was 8.37%; in [8] it was 23.5%; in assay [9], -6.78%.
Take `CC(C)c1nn(CC(=O)N2CCCCC2)c(=O)c2c1cnn2C(C)(C)C`: the Percent Effect was -2.78% in assay [1]; 11% in assay [2]; -3.21% in assay [3]; -1.33% in [4]; -4.31% in the assay on Trypanosoma cruzi; 0.455% in assay [5]. Also, the Percent Effect is 16.5% in assay [6]; 17.3% in the assay filed under Homo sapiens; 2.15% in assay [7]; 12.5% in [8]; -6.96% in assay [9].
As to `CCn1c(CN(C)C)nnc1C1CCN(Cc2cccc(OC)c2)CC1`, the Percent Effect in assay [1] is 2.78%; in [2], 10.4%; in [3], -4.93%; in assay [4], 7.22%; in the assay on Trypanosoma cruzi, -3.64%; in [5], -12.4%. Further, the Percent Effect in [6] was found to be 16%; in the assay listed under Homo sapiens, 10.6%; in assay [7] it was 4.3%; in assay [8], 11.1%; in assay [9], 0.325%.
Regarding `Cc1ccc(C)n1-c1ccc(C(=O)NCCNc2ncccn2)cc1`, the Percent Effect is -1.31% in [1]; 7.89% in [2]; -10.7% in [3]; -3.65% in assay [4]; 3.46% in the assay on Trypanosoma cruzi; -6.83% in assay [5]. Moreover, the Percent Effect in assay [6] was 15%; in the assay filed under Homo sapiens, -6.26%; in [7], 9.36%; in assay [8], 18.5%; in assay [9], 0.738%.
As for `CC(C)N1CCc2c(C#N)c(NCc3ccco3)n3cnnc3c2C1`, the Percent Effect was -3.81% in [1]; 7.89% in assay [2]; 6.37% in assay [3]; -3.12% in assay [4]; -3.8% in the assay on Trypanosoma cruzi; 3.55% in assay [5]. For the same compound, the Percent Effect is 15.4% in assay [6]; -16.1% in the assay filed under Homo sapiens; 1.06% in [7]; 7.79% in assay [8]; -9.63% in [9].
As to `COc1ccc(Cc2nnc(SC)o2)cc1OC`, the Percent Effect is -4.8% in [1]; 0% in [2]; -3.66% in assay [3]; 1.57% in assay [4]; 6.72% with Trypanosoma cruzi; -1.56% in [5]. The Percent Effect in assay [6] was 8.72%; in the assay filed under Homo sapiens it was -12.7%; in assay [7] it was 3.83%; in assay [8], 11.1%; in assay [9] it was -3.69%.
As to `Cc1c[nH]nc1C1CCN(S(=O)(=O)N(C)C)CC1`, the Percent Effect was -3.15% in assay [1]; 1.35% in assay [2]; -2.65% in assay [3]; 1.12% in assay [4]; -7.12% with Trypanosoma cruzi; -1.16% in [5]. The Percent Effect in assay [6] is -3.59%; in the assay filed under Homo sapiens, 9.82%; in assay [7], 2.15%; in assay [8], 6.49%; in assay [9], -2.55%.
As for `CN(C(=O)Cn1nc(-c2ccc(F)cc2)ccc1=O)C1CCS(=O)(=O)C1` (stereo unspecified), the Percent Effect in assay [1] is -7.39%; in assay [2], 10.5%; in assay [3] it was 7.4%; in assay [4], 10.6%; in the assay on Trypanosoma cruzi, 1.85%; in [5] it was -16.6%. In addition, the Percent Effect in assay [6] was 6.81%; in the assay filed under Homo sapiens, -4.86%; in [7], 3.19%; in assay [8], 7.79%; in assay [9] it was -3.65%.
